ClpP mod – qHTS Assay for Activators of ClpP; ATP-dependent Clp protease proteolytic subunit (Bacillus subtilis (strain 168)), P80244; purified B. subtilis ClpP, FRET peptide cleavage, 20 min; Potency, µM (highest dose often 57.5 µM), for the others: at the top dose activity change, negative = active; hit rate 1.9% among 340,000; AID 651965, 2013; active means well fitted falling curve with a large enough effect; inconclusive means small, poorly fitted or top-dose-only effect; inactive means no such curve, though single readings can be large or run the other way; further: potency means the concentration at half of the fitted maximal effect; the source files actives as falling curves though it sought activators and does not explain the sign; nearly all actives have a fitted effect of over 65% in size
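Purified B. subtilis ClpP, 10 microg/mL final in Tris/HCl pH8 with KCl, BSA, glycerol and Tween-20, cleaved an Abz/nitrotyrosine-quenched decapeptide. Fluorescence (ex 320, em 430) was read at 0 and 20 min at room temperature. Delta was normalized to 5.8 microM ADEP and DMSO/no-enzyme controls.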
RXFP1 agonist – RXFP1 (human) receptor agonism | Potency, µM (titrated, usually from 57.5 µM), for the others: top-dose activation, usual class: activators | AID 2676 | HEK293T-RXFP1 cAMP TR-FRET, 30 min; response scale: percent of porcine relaxin response, buffer zero | hit rate 0.3% among 370,000; active means well fitted activation curve with a large enough effect; inconclusive means small, poorly fitted or top-dose-only effect; further: potency means the concentration at half of the fitted maximal effect; on the % scale 0 is the no-effect control and ±100 the full control effect; nearly all actives have a fitted effect of over 60% in size
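HEK293 cells stably expressing RXFP1, treated 30 min at 37C with compounds plus PDE4 inhibitor Ro 20174; cAMP measured by HTRF TR-FRET. Normalized to buffer and 29 nM porcine relaxin; EC50 by Hill fit.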
gsp agonist – agonists of gsp mutant (McCune-Albright syndrome); Potency, µM (highest dose often 76.9 µM), for inactives: at the top dose activation (cAMP increase), usual class: activators; hit rate 0.13% among 340,000; gsp mutant cells, cAMP HTRF, 30 min; active means well fitted activation curve with a large enough effect; inconclusive means small, poorly fitted or top-dose-only effect, or another doubt; inactive means no such curve, though single readings can be large or run the other way; cell line not stated here;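 further: phosphodiesterase inhibitor Ro 20-1724 added with compounds to block cAMP breakdown; potency means the concentration at half of the fitted maximal effect; nearly all actives have a fitted effect of over 60% in size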
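Cells in DMEM/10% FBS with G418 were pretreated with compounds in DMSO plus […] (300 uM stock) for 30 min at 37C. cAMP was measured by HTRF (cAMP-d2 plus anti-cAMP antibody-K) after 30 min at room temperature.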
gsp antagonist – gsp mutant antagonism; gsp-mutant cells, cAMP HTRF, 30 min; AID 624288; Potency, µM (titrated, usually from 76.9 µM), for inactives: at the highest dose activity change, negative = inhibition, hits mostly inhibitors; hit rate 0.4% among 340,000; calls by dose curve; cell line not stated here;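 further: intracellular cAMP measured with PDE inhibitor Ro 20-1724 present during compound exposure; potency means the concentration at half of the fitted maximal effect; on the % scale 0 is the no-effect control and ±100 the full control effect; nearly all actives have a fitted effect of over 65% in size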
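HTRF cAMP measurement after 30 min RT detection following 30 min, 37C compound treatment alongside […] (added as 300 uM solution) in G418-selected cells seeded at 2000/well and grown 16–24 h.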
RXFP1 antag – blocks the human relaxin receptor RXFP1; Q9HBX9; HEK293-RXFP1, relaxin-stimulated cAMP HTRF, 30 min; hits give low values; activity change, negative = inhibition, % at 57.5 µM; hit rate 0.59% among 350,000;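 active means activity change of -60% or lower, but not beyond a set lower limit; inconclusive means change between -60% and -40%, or beyond the set limit; inactive means change above -40%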; further: on the % scale 0 is the no-effect control and ±100 the full control effect
pAkt inh – inhibitors of Akt phosphorylation; Neuro2A IGF-stimulated pAkt S473 HTRF, 20 min; hits give low values; activity change, % for hits at 50 µM; hit rate 0.32% among 360,000; in the data active means activity change below about -80%; inconclusive means mostly about -51% to -80%; further: on the % scale 0 is the no-effect control and ±100 the full control effect
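Neuro2A cells (4,500/well, DMEM with 0.5% FBS) were treated with compound at a single 50 µM final concentration, stimulated with 6 nM IGF for 20 min at 37 °C, and lysed. Phospho-Akt Ser473 was read by HTRF as 665/615 ratio ×10^4.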
* marks the source's active call; other numbers are inactive results; i = inactive; ? = inconclusive; / = not tested or not shown; ! = a repeat was not active; [ ] = another dose, or the depositor's remark. Hits are enriched below; roughly 2.7% of the tested compounds scored in any of these assays.

SMILES | ClpP mod | RXFP1 agonist | gsp agonist | gsp antagonist | RXFP1 antag | pAkt inh
Cn1c(CCN2CCCCC2)nc2cc(NS(=O)(=O)c3ccccc3)ccc21 | 28.2µM* | 2.3% | 0.8% | 7.3% | -4.6 | i
O=C(NCc1cccnc1)c1ccc2c(c1)C(=O)N(Cc1ccccc1)C2=O | -2.7% | -1.0% | -42.2% | -8.6% | -10.9 | i
CC(=O)Nc1ccc(-n2cc3c(c2-c2ccc(C)cc2)c(=O)n(C)c(=O)n3C)cc1 | 20µM* | 3.8% | / | / | -10.0 | /
O=C(O)c1cc(S(=O)(=O)NCCCN2CCCC2=O)ccc1Cl | 1.5% | / | -12.6% | 11.7% | -1.2 | i
O=C(COC(=O)c1cccnc1Cl)NCCC1=CCCCC1 | 15.8µM* | 4.7% | -0.4%[15.4 µM] | 6.9% | -11.1 | i
O=C(c1ccc2c(=O)n3c(nc2c1)CCCCC3)N1CCCCC1 | -1.1% | 1.6% | 2.7% | 4.7% | -107.9* | i
COCC(C)Nc1ncnc2c1cnn2-c1ccc(Cl)cc1 (stereo not given) | 28.2µM* | -1.0% | -0.4% | -8.8% | -12.7 | i
COC(=O)c1[nH]c2ccc(Cl)cc2c1NC(=O)C1CC1 | 31.6µM* | 1.6% | 11.5% | -7.7% | -1.5 | i
C=C(C)Cn1c(CCNC(=O)C(C)C)nc2ccccc21 | -0.2% | 0.4% | 1.8% | 5.7% | -4.2 | i
CC1CCN(S(=O)(=O)c2ccc(NC(=O)CCNC(=O)c3ccc(Cl)cc3)cc2)CC1 | / | 0.8% | -0.8%[15.4 µM] | 1.9% | 3.0 | i
CC(=O)c1ccc(S(=O)(=O)Nc2cccc(-c3ccc(N4CCCCC4)nn3)c2)cc1 | -2.3% | -1.7% | / | / | -16.7 | /
CCc1cc(=O)oc2c(C)c(O[C@@H]3O[C@H](CO)[C@@H](O)[C@H](O)[C@H]3O)ccc12 | 28.2µM* | 2.1% | -10.8%[15.4 µM] | 12.7% | -1.6 | i
N#C/C(=C\c1cc2c(cc1Br)OCO2)c1ccc(C(=O)O)cc1 | -0.8% | 0.2% | 3.1% | ? | -6.8 | i
COC(=O)c1nn(-c2ccccc2)c(Sc2ccc(C)cc2)c1/C=N/O | 0.5% | 1.6% | -2.2% | -12.7% | -10.4 | i
O=C(O)c1ccc2cc[nH]c2c1 | 15.8µM* | -0.2% | -25.1% | 7.1% | -4.1 | i
O=C1C(=O)N(CCCN2CCOCC2)C(c2ccc(F)cc2)/C1=C(\O)c1ccc2c(c1)OCCO2 (stereo not given) | 1.0% | ? | 31.6µM* | 39.4% | 13.9 | i
CC(=O)Nc1cc(C(=O)N2CCCC2)ccc1Sc1ccc(C)cc1 | -1.8% | 3.6% | 17.0% | 20µM* | -15.1 | i
CCOC(=O)c1nn(-c2ccccc2C)c2nc(-c3ccc(Cl)cc3)c(C#N)c(=O)n12 | 31.6µM* | -1.2% | 16.9% | -6.8% | 2.5 | i
COc1cc(/C=N/Nc2nc(Nc3ccccc3)nc(-n3nc(C)cc3C)n2)cc(OC)c1OC | / | 0.3% | ? | -13.4% | 1.1 | i
O=C(Cc1ccccc1)NCC(=O)N1CCN(c2ccccc2)CC1 | -0.5% | -1.9% | 29.9%[15.4 µM] | -0.2% | -4.4 | i
CCn1nnc(NC(=O)Cc2ccc(Cl)cc2)n1 | 33.7% | 5.1% | 12.6%[15.4 µM] | -18.7% | -6.4 | i
CSc1nc(-c2ccco2)cc(C(F)(F)F)c1C#N | -7.4% | -0.1% | -17.0% | ? | -14.8 | i
Cc1nc(SCC(=O)NCCc2ccccc2)nc(C)c1C | 15.8µM* | 0.3% | 8.3% | 6.4% | 5.4 | i
CN(C)c1ccc(/C=C/c2ccnc3cc(Cl)cc(Cl)c23)cc1 | -4.6% | / | / | / | / | /
CC1=C(C(=O)Nc2ccccc2)C(c2ccccc2Cl)n2ncc(C(=O)Nc3cccc(C)c3)c2N1 (stereo not given) | ? | -1.9% | / | / | -3.2 | /
SMILES | ClpP mod | RXFP1 agonist | gsp agonist | gsp antagonist | RXFP1 antag | pAkt inh
COc1cc(CNc2cccc(C(=O)O)c2)cc(Br)c1OCC(=O)NC(C)(C)C | 25.1µM* | -0.8% | -10.9% | -4.1% | 2.6 | i
Cc1ccc(NC(=O)c2nc(S(=O)(=O)Cc3ccccc3F)ncc2Cl)cc1C | 0.7% | / | / | / | / | /
Cc1cc(C)cc(Nc2nc(-c3ccc(S(=O)(=O)N4CCCC4)cc3)cs2)c1 | 3.7% | 5.1% | -3.5% | -15.7% | / | i
CC(C)Cc1cc(-c2ccco2)c(C#N)c(N)n1 | 3.16µM* | 3.1% | 3.6% | -2.4% | -3.1 | i
COCCN(C(=O)COC(=O)/C=C/c1cccc(OC)c1)c1c(N)n(CC(C)C)c(=O)[nH]c1=O | 31.6µM* | -0.1% | -49.4% | -1.4% | -5.8 | i
O=C(O)c1ccc2c(c1)C(=O)N(NC(=O)c1ccccc1)C2=O | 0.9% | -1.3% | 10.5% | 9.5% | -0.4 | i
COc1ccc2nc(SCc3nc(N)nc(Nc4ccccc4)n3)[nH]c2c1 | 1.8% | 1.0% | 18.3% | 26.3% | -1.4 | -101.5%*
C=CCn1c(SCC(=O)Nc2cc(C)on2)nnc1-c1ccncc1 | 0.4% | / | -44.3% | / | -4.9 | i
O=C(OCC(=O)N1CCN(c2ccccc2)CC1)c1cccc(Cl)c1 | -0.5% | 0.8% | 19.0% | -0.2% | -18.6 | -113.2%*
Cc1ccc(-c2c3c(=O)n(C)c(=O)n(C)c3cn2-c2cc(C)ccc2O)cc1 | 3.55µM* | 2.1% | / | / | -6.4 | /
Cc1nnc2ccc(-c3cccc(NC(=O)c4ccc(Br)o4)c3)nn12 | / | 10.0% | ? | -14.3% | -75.2* | i
CC(=O)NC(Cc1ccc([N+](=O)[O-])cc1)C(=O)NCC(N)C(=O)c1ccccc1 (stereo not given) | -1.0% | / | / | / | / | /
Nc1nc(Nc2ccccc2)nc(N2CCOCC2)c1[N+](=O)[O-] | 15.8µM* | 3.4% | 14.7% | 11.0% | / | i
Cc1ccc(C)c(NC(=O)c2ccc3ccccc3n2)c1 | 35.5µM* | 1.5% | 15.0% | -21.6% | -1.6 | i
O=[N+]([O-])c1ccccc1N/N=C/c1cccc(O)c1O | 0.8% | -0.1% | -0.5% | 9.3% | -1.8 | i
CCOC(=O)N1CCC(NC(=O)c2ccc3c(c2)N(C)CCS3)CC1 | 28.2µM* | 11.4% | 26.4% | -21.6% | -5.0 | i
Cc1cccn2cc(-c3ccc(F)cc3)nc12 | 17.8µM* | -1.3% | 24.4% | 6.1% | -2.4 | i
Nc1ccccc1-c1ccccc1N | 7.94µM* | 0.2% | 3.4% | 14.4% | -1.0 | i
CC(C)c1ccc(N2C(=O)CS(=O)(=O)C23C(=O)N(Cc2cccc(F)c2)c2ccccc23)cc1 (stereo not given) | -0.2% | 12.5% | / | / | / | /
O=C(O)c1cccc(-c2ccc(/C=N/NC(=O)C3COc4ccccc4O3)o2)c1 (stereo not given) | / | 0.8% | -5.1%[15.4 µM] | -22.2% | 0.8 | i
CCc1ccc(NC(=O)c2nc(S(=O)(=O)Cc3ccccc3)ncc2Cl)cc1 | / | 0.3% | / | / | / | /
CC1Cc2cc(/C(O)=C3/C(=O)C(=O)N(Cc4cccnc4)C3c3cccc(O)c3)ccc2O1 (stereo not given) | 0.4% | 26.1% | ? | 2.1% | ? | /
CC(C)CNc1ncnc2c1sc1nc(N3CCOCC3)c3c(c12)CC(C)(C)OC3 | 6.31µM* | ? | -30.6% | ? | -6.6 | i
CCCNC(=O)c1oc2ccc3c(c2c1C)C(=O)CC(C)(C)O3 | 28.2µM* | 0.2% | 20.0% | -2.7% | -14.0 | i
